These results are taken from paper PMC7862700, “An all-to-all approach to the identification of sequence-specific readers for epigenetic DNA modifications on cytosine”.

What all share (assay): DAPPL (digital affinity profiling via proximity ligation, sequencing); 10 mM Tris-HCl pH 7.5, 50 mM NaCl, 1 mM DTT, 4% glycerol, room temperature, 30 min; GST-TFs on glutathione beads, 16-mer random dsDNA library, 0.1% formaldehyde crosslink after washing; high values mean tight binding
For one test, the target named is T1, FEV (Homo sapiens, UniProt Q99581 1-238).
T1 sequence: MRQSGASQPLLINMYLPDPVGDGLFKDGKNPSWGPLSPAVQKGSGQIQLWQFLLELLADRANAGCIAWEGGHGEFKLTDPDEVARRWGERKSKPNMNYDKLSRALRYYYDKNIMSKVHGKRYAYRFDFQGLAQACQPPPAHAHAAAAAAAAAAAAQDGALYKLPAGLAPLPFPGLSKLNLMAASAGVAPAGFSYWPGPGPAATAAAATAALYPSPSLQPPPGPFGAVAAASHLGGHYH
As to conditions: protein: recombinant; tags: N-terminal GST; dsDNA, one strand shown. In short, it runs like this: (§1)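 Human transcription factors were made in yeast as GST fusions, captured on glutathione beads and barcoded with DNA. With a tag-only sample included, the pool was incubated with 200 nmole of a random double-stranded 16-mer DNA library in Tris/NaCl/DTT/glycerol buffer at room temperature for 30 min, then crosslinked with 0.1% formaldehyde after washing, ligated by proximity, amplified and sequenced. For binding signal, each hexamer's read frequency for a factor is divided by its frequency for the tag-only sample.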

The target in a further test is ETV5 (Homo sapiens, UniProt P41161 1-510). As to conditions: protein: recombinant; tags: N-terminal GST; dsDNA, one strand shown. Put shortly: as §1
The next test concerns the target HSF1 (Homo sapiens, UniProt Q00613 1-529). The settings on record: protein: recombinant; tags: N-terminal GST; chain copies: 3; dsDNA, one strand shown. In short, it runs like this: as §1
Another test has as its target T2, SPIC (Homo sapiens, UniProt Q8N5J4 1-248).
T2 sequence: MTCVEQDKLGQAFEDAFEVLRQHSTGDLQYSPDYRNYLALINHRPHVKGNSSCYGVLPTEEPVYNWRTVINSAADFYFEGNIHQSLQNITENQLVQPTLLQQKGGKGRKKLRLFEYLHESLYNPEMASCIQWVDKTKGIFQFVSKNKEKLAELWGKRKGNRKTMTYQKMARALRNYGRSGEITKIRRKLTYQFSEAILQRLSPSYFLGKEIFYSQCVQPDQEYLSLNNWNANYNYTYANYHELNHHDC
The settings on record: protein: recombinant; tags: N-terminal GST; dsDNA, one strand shown. In short, it runs like this:
as §1

In another test the target is ELF4 (Homo sapiens, UniProt Q99607 1-663). As to conditions: protein: recombinant; tags: N-terminal GST; dsDNA, one strand shown. Put shortly: as §1
A further test has as its target T3, ELK4 (Homo sapiens, UniProt P28324-2 1-405).
T3 sequence: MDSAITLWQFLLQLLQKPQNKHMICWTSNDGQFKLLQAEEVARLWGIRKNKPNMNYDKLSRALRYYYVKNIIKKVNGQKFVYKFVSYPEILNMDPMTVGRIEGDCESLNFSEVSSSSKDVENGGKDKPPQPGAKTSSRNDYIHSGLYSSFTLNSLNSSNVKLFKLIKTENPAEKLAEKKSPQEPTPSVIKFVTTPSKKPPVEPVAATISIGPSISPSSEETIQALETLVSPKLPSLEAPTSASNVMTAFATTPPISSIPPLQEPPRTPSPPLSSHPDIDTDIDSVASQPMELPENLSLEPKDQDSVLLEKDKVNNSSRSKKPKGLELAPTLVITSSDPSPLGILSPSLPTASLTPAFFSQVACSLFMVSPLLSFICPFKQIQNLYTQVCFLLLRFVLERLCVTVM
The settings on record: protein: recombinant; tags: N-terminal GST; dsDNA, one strand shown. Put shortly:
as §1

A further test concerns the target T4, ETV2 (Homo sapiens, UniProt O00321 1-342).
T4 sequence: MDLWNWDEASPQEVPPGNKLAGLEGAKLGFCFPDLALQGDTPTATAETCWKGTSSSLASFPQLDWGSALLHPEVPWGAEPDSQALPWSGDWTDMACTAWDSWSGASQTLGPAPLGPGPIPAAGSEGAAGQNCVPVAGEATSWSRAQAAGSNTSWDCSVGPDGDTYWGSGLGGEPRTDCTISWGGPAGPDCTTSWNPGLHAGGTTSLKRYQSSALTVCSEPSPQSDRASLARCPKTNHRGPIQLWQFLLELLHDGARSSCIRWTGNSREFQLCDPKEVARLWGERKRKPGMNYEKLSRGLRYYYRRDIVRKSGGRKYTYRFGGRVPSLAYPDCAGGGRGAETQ
As to conditions: protein: recombinant; tags: N-terminal GST; dsDNA, one strand shown. Put shortly:
as §1

For the next test, the target named is T5, ELF3 (Homo sapiens, UniProt P78545 1-371).
T5 sequence: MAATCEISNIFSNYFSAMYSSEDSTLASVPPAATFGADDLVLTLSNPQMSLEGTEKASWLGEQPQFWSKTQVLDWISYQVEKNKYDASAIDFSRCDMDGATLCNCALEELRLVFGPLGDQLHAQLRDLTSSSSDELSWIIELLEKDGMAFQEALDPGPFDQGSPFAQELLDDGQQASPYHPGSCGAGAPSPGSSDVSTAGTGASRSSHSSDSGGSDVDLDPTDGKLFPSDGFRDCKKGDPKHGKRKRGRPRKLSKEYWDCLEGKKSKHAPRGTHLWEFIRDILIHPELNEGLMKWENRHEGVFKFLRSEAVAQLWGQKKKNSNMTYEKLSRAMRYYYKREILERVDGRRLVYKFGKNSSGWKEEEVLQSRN
As to conditions: protein: recombinant; tags: N-terminal GST; dsDNA, one strand shown. Put shortly:
as §1

The next test has as its target CRX (Homo sapiens, UniProt O43186 1-299). As to conditions: protein: recombinant; tags: N-terminal GST; dsDNA, one strand shown. In short, it runs like this: as §1
A further test has as its target ETV1 (Homo sapiens, UniProt P50549 1-477). As to conditions: protein: recombinant; tags: N-terminal GST; dsDNA, one strand shown. Put shortly:
as §1

Another test concerns the target T6, ERF (Homo sapiens, UniProt P50548 1-548).
T6 sequence: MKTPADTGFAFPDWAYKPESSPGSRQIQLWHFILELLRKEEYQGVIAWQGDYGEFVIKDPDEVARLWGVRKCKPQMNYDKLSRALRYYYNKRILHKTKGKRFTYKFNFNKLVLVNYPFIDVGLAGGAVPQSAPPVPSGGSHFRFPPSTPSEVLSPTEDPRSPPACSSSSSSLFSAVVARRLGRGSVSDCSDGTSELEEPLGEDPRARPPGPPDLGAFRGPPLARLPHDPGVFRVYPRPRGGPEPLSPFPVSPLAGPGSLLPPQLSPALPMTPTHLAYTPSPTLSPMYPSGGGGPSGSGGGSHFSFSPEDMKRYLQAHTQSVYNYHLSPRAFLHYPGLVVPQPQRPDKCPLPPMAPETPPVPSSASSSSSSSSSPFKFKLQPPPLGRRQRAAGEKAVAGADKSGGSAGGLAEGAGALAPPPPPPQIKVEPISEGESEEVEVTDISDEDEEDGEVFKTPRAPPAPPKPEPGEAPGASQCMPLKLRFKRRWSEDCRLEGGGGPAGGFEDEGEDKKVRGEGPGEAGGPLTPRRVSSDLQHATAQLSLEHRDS
As to conditions: protein: recombinant; tags: N-terminal GST; dsDNA, one strand shown. In short, it runs like this: as §1

The next test has as its target T7, ETV3L (Homo sapiens, UniProt Q6ZN32 1-361).
T7 sequence: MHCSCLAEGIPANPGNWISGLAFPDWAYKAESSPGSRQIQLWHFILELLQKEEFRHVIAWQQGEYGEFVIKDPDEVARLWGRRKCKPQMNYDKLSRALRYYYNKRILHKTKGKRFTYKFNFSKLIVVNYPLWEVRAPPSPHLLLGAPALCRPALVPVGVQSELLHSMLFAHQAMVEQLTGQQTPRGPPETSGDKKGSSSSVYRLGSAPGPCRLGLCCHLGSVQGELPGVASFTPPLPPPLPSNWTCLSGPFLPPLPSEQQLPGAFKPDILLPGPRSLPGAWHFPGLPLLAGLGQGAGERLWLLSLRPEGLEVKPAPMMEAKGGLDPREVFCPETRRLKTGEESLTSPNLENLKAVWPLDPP
As to conditions: protein: recombinant; tags: N-terminal GST; dsDNA, one strand shown. In short, it runs like this: as §1

In the next test the target is T8, ETS2 (Homo sapiens, UniProt P15036 1-469).
T8 sequence: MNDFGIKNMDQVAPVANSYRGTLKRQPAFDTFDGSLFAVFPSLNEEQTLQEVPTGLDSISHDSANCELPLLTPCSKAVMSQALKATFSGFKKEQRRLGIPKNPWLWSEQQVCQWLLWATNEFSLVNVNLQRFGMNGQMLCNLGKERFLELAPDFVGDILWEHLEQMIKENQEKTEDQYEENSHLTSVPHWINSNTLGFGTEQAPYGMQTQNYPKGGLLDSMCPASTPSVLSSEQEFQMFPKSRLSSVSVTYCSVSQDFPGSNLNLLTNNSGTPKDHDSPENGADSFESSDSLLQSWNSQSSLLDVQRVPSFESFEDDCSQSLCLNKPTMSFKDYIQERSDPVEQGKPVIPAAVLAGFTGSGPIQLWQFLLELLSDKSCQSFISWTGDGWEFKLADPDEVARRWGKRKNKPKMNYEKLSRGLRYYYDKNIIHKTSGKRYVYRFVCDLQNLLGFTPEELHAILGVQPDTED
As to conditions: protein: recombinant; tags: N-terminal GST; dsDNA, one strand shown. In short, it runs like this: as §1

For the next test, the target named is T9, SPDEF (Homo sapiens, UniProt O95238 1-335).
T9 sequence: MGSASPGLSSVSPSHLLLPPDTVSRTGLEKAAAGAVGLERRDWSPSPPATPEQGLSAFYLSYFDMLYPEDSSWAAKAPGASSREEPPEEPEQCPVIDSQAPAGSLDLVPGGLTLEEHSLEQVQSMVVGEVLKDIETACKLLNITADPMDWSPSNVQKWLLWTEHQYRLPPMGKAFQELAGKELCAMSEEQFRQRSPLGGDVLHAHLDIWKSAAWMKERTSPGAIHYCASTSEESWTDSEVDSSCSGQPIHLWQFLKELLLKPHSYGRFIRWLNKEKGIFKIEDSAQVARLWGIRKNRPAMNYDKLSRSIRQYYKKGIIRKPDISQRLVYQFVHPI
The settings on record: protein: recombinant; tags: N-terminal GST; dsDNA, one strand shown. In short, it runs like this:
as §1

In the next test the target is T10, ETV7 (Homo sapiens, UniProt Q9Y603 1-341).
T10 sequence: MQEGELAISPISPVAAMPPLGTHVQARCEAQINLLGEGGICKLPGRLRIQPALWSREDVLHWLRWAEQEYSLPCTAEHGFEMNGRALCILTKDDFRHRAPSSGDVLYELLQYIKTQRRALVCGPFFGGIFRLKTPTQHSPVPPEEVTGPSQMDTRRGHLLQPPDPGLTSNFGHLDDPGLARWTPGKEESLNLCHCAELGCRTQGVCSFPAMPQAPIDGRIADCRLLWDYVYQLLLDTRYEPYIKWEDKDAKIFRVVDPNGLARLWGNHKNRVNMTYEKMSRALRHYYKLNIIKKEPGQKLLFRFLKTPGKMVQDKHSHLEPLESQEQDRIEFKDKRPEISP
As to conditions: protein: recombinant; tags: N-terminal GST; dsDNA, one strand shown. Put shortly: as §1

In the next test the target is T11, ELF5 (Homo sapiens, UniProt Q9UKW6-2 1-255).
T11 sequence: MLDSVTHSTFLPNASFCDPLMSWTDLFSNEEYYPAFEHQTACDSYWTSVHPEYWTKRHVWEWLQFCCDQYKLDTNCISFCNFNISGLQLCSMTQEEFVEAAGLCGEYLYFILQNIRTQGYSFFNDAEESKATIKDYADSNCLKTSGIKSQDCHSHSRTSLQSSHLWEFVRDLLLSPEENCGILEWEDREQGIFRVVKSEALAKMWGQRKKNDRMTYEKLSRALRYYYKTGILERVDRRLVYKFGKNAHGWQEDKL
As to conditions: protein: recombinant; tags: N-terminal GST; dsDNA, one strand shown. Put shortly: as §1

In the next test the target is T12, ETV3 (Homo sapiens, UniProt P41162-2 1-143).
T12 sequence: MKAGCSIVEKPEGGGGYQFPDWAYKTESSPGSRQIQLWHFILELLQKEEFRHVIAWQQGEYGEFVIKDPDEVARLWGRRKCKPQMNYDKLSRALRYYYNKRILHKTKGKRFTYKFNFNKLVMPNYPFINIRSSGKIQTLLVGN
As to conditions: protein: recombinant; tags: N-terminal GST; dsDNA, one strand shown. Put shortly:
as §1

In a further test the target is ETV6 (Homo sapiens, UniProt P41212 1-452). As to conditions: protein: recombinant; tags: N-terminal GST; dsDNA, one strand shown. In short, it runs like this: as §1
ETV6, sequence (P41212 whole entry): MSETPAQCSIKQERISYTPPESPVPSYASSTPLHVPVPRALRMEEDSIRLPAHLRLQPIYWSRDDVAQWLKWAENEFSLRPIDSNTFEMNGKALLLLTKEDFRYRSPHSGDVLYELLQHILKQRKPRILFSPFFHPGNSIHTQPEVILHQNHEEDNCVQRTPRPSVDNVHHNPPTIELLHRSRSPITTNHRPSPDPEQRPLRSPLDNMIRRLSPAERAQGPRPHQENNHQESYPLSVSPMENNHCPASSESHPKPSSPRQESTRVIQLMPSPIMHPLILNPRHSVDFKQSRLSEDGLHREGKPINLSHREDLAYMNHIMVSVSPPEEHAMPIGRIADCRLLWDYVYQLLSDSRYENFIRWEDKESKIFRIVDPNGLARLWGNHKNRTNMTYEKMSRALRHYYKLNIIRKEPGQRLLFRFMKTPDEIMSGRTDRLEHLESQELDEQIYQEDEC

HSF1, sequence (Q00613 whole entry): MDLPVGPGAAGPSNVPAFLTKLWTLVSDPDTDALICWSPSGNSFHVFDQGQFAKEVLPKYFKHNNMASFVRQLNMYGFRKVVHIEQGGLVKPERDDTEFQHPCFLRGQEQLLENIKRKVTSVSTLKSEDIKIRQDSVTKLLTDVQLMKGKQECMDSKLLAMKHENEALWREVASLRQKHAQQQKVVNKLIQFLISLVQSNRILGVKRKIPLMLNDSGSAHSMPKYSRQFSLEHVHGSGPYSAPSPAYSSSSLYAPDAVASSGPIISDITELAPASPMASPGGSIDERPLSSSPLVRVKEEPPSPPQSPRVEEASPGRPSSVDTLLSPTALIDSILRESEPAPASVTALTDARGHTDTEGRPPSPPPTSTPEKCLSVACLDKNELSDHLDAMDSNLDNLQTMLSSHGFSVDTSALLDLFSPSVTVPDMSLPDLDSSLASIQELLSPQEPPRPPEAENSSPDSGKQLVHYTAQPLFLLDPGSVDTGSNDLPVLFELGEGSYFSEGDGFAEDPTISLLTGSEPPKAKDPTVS
ETV1, sequence (P50549 whole entry): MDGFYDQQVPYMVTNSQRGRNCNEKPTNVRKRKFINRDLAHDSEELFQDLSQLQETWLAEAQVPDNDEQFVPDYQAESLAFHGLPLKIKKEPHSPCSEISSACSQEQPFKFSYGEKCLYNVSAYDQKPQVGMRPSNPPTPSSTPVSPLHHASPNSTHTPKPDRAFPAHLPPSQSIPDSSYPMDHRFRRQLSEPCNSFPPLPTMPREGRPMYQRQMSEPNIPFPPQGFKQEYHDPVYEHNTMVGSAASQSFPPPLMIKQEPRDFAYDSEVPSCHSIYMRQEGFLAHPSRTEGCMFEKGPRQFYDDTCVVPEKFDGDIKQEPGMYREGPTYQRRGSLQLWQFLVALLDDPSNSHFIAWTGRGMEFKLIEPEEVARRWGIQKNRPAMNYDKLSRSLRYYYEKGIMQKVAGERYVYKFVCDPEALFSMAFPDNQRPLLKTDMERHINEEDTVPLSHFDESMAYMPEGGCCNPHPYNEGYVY
CRX, sequence (O43186 whole entry): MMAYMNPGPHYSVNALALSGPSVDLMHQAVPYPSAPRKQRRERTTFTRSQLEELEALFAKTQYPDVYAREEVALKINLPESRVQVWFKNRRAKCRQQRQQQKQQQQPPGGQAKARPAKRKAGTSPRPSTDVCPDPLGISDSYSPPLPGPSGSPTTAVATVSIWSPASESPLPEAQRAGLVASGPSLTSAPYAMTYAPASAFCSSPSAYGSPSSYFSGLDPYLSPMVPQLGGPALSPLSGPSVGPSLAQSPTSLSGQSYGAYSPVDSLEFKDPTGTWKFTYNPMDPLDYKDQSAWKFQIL
ELF4, sequence (Q99607 whole entry): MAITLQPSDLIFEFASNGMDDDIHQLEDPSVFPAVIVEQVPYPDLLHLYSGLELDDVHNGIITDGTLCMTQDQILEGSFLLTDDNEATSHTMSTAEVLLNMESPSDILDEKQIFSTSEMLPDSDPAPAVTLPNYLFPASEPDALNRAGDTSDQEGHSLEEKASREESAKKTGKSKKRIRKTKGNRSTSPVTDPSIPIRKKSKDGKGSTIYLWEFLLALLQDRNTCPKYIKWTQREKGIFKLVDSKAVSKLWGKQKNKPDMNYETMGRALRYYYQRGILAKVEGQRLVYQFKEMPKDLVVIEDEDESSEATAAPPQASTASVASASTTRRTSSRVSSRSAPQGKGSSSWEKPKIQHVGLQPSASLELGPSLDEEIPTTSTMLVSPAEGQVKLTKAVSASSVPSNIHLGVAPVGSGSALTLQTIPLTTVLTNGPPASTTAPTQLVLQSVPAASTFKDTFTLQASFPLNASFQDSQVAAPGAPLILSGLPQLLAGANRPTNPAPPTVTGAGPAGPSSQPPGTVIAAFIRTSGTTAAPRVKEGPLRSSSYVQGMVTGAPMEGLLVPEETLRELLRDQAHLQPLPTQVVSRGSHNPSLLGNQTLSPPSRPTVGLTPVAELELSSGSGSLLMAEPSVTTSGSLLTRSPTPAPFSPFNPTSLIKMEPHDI
ETV5, sequence (P41161 whole entry): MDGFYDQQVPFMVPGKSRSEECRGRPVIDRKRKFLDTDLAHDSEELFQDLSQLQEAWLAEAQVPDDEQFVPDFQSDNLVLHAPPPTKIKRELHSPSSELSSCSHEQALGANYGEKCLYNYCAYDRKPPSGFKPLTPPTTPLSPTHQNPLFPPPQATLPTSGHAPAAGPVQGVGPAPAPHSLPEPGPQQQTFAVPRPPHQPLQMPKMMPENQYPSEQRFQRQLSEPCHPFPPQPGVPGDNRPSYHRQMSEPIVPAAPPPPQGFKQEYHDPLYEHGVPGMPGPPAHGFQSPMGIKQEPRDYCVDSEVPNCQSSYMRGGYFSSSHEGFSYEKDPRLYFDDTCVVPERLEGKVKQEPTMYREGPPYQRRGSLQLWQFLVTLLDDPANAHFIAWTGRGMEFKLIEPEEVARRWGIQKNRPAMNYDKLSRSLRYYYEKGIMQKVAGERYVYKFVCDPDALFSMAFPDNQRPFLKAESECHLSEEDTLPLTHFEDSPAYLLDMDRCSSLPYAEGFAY

As to TTGTAA, the binding signal with FEV is 1.2 fold enrichment (6-mer frequency, TF over GST control); with ETV5, 1.35 fold enrichment (6-mer frequency, TF over GST control); with HSF1, 1.4 fold enrichment (6-mer frequency, TF over GST control); with SPIC, 1.31 fold enrichment (6-mer frequency, TF over GST control); with ELF4, 1.24 fold enrichment (6-mer frequency, TF over GST control); with ELK4, 1.36 fold enrichment (6-mer frequency, TF over GST control). The binding signal with ETV2 is 1.36 fold enrichment (6-mer frequency, TF over GST control); with ELF3 it was 1.44 fold enrichment (6-mer frequency, TF over GST control); with CRX it was 1.62 fold enrichment (6-mer frequency, TF over GST control); in the test with ETV1 it was 1.31 fold enrichment (6-mer frequency, TF over GST control); with ERF, 1.36 fold enrichment (6-mer frequency, TF over GST control); with ETV3L, 1.32 fold enrichment (6-mer frequency, TF over GST control). The binding signal in the test with ETS2 was 1.23 fold enrichment (6-mer frequency, TF over GST control); in the test with SPDEF, 1.26 fold enrichment (6-mer frequency, TF over GST control); with ETV7, 1.27 fold enrichment (6-mer frequency, TF over GST control); with ELF5, 1.26 fold enrichment (6-mer frequency, TF over GST control); with ETV3, 1.3 fold enrichment (6-mer frequency, TF over GST control); in the test with ETV6 it was 1.28 fold enrichment (6-mer frequency, TF over GST control).
